Results from the supplement of paper PMC11732987, “Enantioselective OTUD7B fragment discovery through chemoproteomics screening and high-throughput optimisation” (Communications Chemistry, 2025).

Experiments:
Assay in all cases: log2 ratio of Biotin-Ahx-Ub-VS probe labelling (fragment/DMSO); higher = less target engagement (more negative = stronger competition), active = hit call of the paper (q ≤ 0.05, log2 ratio ≤ -1)
Conditions in all cases: compound concentration: 200 uM; treatment time: 3 h
USP42 = molecular target: T1, USP42 (UniProt Q9H9J4)
T1 sequence (whole entry): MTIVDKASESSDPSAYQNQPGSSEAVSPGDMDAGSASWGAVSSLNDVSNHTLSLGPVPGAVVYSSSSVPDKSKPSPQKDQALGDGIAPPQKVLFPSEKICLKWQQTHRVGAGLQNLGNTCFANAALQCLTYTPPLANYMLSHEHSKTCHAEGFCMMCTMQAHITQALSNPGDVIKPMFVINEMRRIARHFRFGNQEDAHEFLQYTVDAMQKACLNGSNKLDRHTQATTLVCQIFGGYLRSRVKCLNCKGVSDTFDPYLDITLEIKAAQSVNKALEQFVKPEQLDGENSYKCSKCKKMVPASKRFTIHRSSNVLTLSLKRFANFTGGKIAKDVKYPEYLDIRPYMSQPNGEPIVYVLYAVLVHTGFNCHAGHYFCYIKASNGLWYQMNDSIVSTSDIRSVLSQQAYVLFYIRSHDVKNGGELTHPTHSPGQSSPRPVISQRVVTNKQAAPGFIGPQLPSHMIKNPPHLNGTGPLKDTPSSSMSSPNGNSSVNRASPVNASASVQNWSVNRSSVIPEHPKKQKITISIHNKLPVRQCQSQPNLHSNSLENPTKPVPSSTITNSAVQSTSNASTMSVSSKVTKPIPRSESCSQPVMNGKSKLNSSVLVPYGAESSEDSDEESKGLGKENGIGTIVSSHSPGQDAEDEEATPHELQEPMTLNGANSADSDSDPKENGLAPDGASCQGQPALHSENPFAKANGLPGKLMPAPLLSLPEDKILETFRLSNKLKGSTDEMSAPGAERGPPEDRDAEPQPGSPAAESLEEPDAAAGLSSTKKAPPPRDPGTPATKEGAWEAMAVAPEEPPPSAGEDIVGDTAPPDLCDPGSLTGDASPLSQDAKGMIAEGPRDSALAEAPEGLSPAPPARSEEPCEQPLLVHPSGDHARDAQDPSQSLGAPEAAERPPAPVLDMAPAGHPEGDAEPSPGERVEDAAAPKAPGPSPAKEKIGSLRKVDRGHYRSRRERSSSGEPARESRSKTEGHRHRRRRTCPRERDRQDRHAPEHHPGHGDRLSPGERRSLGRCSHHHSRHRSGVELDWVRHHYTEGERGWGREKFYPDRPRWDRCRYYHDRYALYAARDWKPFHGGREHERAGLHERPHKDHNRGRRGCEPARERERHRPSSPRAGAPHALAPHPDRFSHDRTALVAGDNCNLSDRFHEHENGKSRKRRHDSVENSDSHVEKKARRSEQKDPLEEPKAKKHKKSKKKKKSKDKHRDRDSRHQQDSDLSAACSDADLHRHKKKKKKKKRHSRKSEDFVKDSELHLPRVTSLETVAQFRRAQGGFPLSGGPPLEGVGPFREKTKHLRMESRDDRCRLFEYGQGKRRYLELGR
Procedure, shortened: (§1)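 HEK293T lysate (495 µg per sample, in Tris/CHAPS/IGEPAL buffer with protease inhibitors) was treated in triplicate with fragment at 200 µM or with DMSO for 3 h. It was then treated with Biotin-Ahx-Ub-VS (0.5 µM final) for 1 h. Labelled DUBs were NeutrAvidin-enriched, digested with LysC and trypsin, and run by diaPASEF LC-MS/MS. Spectronaut label-free quantities were global-median-normalised. Values are average log2 ratios fragment/DMSO by unpaired t-test, using proteins with ≥2 unique peptides.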

USP46 = USP46 (UniProt P62068)
Sequence of USP46 (P62068 whole entry): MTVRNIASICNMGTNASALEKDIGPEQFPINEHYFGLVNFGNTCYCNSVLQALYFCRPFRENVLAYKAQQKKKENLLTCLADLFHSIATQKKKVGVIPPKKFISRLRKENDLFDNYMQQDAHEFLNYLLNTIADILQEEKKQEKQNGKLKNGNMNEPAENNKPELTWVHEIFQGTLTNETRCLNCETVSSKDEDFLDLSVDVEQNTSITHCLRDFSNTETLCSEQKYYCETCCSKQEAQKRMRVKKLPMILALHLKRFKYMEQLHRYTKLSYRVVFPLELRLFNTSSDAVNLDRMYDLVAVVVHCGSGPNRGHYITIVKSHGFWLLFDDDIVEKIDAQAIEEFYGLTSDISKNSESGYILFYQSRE
Procedure, shortened: as §1

USP47 = molecular target: T2, USP47 (UniProt Q96K76)
T2 sequence (whole entry): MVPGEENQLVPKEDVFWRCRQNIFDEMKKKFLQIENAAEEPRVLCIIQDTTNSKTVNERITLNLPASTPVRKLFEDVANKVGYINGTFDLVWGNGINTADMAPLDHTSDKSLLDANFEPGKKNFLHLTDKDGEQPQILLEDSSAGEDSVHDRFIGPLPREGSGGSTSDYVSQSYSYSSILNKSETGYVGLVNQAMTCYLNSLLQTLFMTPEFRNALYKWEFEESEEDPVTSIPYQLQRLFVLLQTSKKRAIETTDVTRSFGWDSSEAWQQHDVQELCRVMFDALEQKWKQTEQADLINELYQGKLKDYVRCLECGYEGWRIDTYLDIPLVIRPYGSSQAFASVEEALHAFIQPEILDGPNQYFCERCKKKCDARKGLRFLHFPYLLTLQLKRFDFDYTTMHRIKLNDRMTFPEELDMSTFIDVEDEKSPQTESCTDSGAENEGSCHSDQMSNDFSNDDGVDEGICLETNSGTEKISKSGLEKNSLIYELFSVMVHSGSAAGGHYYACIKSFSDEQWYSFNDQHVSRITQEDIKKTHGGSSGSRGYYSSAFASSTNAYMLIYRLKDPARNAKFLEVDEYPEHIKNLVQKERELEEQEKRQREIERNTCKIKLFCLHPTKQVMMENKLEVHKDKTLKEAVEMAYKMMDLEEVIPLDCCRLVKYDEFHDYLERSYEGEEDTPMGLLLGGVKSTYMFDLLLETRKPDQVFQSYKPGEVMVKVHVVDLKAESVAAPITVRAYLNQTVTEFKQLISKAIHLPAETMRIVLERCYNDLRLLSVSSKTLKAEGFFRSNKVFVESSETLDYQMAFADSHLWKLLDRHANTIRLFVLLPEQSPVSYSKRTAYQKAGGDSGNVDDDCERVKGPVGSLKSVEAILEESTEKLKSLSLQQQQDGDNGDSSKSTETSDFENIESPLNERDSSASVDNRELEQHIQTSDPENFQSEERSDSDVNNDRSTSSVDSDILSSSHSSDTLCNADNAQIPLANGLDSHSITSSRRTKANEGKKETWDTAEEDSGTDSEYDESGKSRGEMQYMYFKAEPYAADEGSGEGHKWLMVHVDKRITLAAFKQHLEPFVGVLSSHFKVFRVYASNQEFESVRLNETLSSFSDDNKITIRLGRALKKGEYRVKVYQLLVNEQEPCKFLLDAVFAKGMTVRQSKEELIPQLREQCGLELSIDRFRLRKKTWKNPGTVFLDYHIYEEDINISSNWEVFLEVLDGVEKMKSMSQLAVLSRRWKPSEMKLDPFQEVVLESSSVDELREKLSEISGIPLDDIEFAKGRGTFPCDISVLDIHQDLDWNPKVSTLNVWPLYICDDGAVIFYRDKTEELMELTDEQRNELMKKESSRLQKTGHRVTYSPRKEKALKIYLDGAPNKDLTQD
Procedure, shortened: as §1

USP48 = molecular target: T3, USP48 (UniProt Q86UV5)
T3 sequence (whole entry): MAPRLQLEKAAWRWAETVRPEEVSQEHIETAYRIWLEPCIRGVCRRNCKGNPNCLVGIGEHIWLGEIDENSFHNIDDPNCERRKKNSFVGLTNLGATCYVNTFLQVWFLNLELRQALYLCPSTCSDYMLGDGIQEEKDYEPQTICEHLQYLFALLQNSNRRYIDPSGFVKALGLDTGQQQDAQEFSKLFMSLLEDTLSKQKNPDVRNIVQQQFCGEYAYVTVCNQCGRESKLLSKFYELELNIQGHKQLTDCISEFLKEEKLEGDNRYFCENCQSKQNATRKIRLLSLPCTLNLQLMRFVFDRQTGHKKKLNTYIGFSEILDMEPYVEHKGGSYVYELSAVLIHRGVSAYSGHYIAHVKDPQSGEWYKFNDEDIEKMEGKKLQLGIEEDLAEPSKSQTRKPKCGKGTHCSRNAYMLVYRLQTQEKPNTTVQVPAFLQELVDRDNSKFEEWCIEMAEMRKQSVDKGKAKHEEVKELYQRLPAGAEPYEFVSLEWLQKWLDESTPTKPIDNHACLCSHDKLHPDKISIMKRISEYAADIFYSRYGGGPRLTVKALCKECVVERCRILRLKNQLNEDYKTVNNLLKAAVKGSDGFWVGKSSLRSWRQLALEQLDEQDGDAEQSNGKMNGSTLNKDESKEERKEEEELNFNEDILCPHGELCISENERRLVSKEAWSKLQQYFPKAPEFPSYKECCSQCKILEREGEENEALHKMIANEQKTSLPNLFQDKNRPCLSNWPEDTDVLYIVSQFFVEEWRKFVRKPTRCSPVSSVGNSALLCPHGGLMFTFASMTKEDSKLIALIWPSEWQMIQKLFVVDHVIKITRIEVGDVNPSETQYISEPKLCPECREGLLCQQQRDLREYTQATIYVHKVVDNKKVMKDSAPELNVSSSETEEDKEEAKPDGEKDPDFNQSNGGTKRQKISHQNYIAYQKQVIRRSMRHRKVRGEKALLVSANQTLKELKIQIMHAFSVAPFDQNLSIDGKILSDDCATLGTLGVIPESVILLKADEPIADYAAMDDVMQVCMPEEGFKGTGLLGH
Procedure, shortened: as §1

USP5 = molecular target: T4, USP5 (UniProt P45974)
T4 sequence (whole entry): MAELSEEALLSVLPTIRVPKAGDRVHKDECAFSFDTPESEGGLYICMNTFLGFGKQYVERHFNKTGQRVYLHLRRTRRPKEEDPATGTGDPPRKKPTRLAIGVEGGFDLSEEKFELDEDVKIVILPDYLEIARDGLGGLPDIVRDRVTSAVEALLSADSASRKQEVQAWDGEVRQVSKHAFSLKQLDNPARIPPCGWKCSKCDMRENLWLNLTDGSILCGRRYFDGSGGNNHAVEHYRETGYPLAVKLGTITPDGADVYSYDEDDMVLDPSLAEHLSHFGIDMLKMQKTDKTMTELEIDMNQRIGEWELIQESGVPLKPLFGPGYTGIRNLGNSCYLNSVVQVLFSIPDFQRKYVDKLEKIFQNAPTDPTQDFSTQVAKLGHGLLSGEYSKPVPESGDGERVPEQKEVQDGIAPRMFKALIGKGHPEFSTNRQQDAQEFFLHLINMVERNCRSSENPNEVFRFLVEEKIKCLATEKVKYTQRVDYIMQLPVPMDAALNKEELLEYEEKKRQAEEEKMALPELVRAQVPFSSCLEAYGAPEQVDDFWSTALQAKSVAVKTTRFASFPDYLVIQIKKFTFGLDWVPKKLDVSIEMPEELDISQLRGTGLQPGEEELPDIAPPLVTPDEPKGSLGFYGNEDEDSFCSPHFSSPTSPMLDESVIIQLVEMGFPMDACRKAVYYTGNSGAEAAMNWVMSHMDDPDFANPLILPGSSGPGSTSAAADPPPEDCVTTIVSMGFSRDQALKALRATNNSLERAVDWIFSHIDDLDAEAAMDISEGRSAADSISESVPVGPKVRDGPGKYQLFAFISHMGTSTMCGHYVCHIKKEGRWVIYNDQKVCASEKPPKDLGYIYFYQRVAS
Procedure, shortened: as §1

USP54 = USP54 (UniProt Q70EL1)
Sequence of USP54 (Q70EL1 whole entry): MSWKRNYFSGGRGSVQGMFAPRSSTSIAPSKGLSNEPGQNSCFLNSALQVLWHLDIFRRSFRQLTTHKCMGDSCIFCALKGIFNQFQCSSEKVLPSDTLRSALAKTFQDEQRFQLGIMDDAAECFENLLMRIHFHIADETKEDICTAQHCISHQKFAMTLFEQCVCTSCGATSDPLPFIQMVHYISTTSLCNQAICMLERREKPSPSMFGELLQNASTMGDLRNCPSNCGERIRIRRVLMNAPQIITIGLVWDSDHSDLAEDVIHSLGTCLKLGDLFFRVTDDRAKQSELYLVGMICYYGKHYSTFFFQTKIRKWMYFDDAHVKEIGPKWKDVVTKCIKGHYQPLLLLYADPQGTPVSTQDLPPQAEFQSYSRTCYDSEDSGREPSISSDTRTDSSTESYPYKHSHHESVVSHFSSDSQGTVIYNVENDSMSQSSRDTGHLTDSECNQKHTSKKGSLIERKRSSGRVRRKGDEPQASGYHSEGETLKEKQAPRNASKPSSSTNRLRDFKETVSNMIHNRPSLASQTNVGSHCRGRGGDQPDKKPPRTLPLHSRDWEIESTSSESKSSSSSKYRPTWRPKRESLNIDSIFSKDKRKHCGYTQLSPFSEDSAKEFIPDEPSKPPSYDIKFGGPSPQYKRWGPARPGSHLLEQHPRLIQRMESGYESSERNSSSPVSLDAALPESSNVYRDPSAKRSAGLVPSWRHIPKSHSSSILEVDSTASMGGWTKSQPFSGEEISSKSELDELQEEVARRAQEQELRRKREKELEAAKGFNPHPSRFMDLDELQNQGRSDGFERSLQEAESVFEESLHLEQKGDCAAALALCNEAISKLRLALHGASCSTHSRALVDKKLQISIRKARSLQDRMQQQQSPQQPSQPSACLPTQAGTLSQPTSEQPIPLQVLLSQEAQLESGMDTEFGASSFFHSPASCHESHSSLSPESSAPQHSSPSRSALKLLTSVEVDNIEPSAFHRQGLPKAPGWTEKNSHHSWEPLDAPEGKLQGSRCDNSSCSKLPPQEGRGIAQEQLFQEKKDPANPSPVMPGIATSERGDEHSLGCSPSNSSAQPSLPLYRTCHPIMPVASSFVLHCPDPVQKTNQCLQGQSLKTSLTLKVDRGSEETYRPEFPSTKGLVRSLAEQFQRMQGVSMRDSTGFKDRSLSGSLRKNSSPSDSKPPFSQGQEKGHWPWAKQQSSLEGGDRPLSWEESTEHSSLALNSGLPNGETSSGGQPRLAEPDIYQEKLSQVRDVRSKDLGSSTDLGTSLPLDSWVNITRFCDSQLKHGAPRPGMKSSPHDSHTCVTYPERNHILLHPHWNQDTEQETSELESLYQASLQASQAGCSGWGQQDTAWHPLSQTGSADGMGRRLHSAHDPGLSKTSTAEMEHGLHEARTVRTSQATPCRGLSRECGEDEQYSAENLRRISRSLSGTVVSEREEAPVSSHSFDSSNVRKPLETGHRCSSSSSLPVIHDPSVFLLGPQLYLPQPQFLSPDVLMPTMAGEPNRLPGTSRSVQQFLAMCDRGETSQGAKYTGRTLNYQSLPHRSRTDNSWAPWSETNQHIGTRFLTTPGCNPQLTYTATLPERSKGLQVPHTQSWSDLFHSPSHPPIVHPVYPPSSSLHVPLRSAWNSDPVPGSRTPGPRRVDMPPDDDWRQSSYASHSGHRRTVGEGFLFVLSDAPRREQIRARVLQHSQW
Procedure, shortened: as §1

USP7 = USP7 (UniProt Q93009)
Sequence of USP7 (Q93009 whole entry, looked up): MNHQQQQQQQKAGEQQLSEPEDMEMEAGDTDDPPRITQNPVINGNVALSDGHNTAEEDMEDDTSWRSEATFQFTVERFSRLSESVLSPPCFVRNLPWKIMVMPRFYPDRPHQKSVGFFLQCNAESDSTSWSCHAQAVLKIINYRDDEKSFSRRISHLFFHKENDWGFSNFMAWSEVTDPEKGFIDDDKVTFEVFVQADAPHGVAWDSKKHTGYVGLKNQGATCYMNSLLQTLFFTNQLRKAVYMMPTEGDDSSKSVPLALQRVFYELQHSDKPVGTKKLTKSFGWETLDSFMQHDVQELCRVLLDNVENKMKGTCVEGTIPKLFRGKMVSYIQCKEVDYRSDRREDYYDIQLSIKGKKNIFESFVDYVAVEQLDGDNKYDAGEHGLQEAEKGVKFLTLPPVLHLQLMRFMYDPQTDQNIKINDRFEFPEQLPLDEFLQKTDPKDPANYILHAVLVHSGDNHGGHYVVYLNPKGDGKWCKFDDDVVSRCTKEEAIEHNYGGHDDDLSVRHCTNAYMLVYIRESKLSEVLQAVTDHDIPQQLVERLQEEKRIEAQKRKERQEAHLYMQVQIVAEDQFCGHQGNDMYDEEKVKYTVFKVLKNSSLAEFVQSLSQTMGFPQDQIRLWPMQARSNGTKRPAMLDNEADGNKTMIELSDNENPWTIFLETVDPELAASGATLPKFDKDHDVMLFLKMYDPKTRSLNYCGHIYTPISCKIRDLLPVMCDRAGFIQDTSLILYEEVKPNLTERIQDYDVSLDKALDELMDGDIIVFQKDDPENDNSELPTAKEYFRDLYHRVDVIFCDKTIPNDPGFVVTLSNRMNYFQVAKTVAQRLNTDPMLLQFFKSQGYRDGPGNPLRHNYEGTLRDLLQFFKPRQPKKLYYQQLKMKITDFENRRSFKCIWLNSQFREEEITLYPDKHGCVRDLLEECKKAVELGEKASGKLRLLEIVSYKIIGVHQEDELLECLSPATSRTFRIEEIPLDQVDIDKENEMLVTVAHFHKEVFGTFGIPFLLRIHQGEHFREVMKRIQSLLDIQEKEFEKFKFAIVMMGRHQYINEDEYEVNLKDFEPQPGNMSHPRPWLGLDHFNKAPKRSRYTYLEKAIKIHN
Procedure, shortened: as §1

USP8 = molecular target: T5, USP8 (UniProt P40818)
T5 sequence (whole entry): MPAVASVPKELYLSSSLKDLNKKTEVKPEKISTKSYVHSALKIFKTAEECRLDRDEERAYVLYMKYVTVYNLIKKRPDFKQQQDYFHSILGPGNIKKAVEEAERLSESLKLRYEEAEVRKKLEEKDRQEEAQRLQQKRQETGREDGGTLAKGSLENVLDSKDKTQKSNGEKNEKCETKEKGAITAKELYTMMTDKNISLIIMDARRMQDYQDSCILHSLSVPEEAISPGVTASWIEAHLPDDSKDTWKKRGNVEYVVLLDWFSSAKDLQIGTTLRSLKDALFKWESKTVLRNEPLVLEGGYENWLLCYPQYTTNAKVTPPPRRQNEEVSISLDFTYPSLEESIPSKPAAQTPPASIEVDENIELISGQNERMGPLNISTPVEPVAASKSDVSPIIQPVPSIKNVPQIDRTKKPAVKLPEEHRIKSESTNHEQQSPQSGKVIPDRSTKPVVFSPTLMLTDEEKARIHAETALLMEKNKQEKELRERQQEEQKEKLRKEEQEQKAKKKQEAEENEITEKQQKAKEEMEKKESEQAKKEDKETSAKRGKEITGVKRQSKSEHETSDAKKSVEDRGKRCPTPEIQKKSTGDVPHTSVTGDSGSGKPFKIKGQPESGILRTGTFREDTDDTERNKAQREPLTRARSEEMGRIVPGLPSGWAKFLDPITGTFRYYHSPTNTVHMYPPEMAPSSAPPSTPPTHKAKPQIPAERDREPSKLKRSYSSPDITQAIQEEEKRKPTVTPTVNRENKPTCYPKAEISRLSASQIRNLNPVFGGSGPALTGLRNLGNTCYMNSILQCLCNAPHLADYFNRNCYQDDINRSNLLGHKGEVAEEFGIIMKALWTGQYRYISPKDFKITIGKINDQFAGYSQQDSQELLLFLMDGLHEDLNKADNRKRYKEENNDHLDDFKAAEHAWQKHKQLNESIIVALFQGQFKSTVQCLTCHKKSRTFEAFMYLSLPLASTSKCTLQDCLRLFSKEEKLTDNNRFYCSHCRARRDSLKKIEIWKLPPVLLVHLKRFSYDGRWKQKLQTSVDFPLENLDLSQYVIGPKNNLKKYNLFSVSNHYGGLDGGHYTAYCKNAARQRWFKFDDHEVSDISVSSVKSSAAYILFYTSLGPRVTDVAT
Procedure, shortened: as §1

Measured: log2 ratio of Biotin-Ahx-Ub-VS probe labelling

O=C(CCl)NCc1ccc2c(c1)OCO2
inactive: USP42 0.271 | USP46 0.12 | USP47 0.0619 | USP48 -0.33 | USP5 0.376 | USP54 0.581 | USP7 -0.297 | USP8 -0.155
